From PubChem
LASV entry inh – blocks Lassa virus binding to or entry into cells; Lassa virus pseudotype entry inhibition, cell reporter; Potency, µM (titrated, usually from 37.9 µM), most hits filed as inhibitors; actives 1.2% (n = 300,000); AID 540256; calls by dose curve; tested in HEK293 cells; note: nearly all actives have a fitted effect of over 50% in size
Pf growth 48h – P. falciparum growth inhibition at 48 hours (one generation); P. falciparum luciferase growth in erythrocytes, 48 h; Potency, µM (series often up to 28.7 µM), most hits filed as inhibitors; actives 5.9% (n = 310,000); AID 504832
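A one-generation exposure of luciferase-tagged malaria parasites in RPMI 1640/Albumax erythrocyte culture, 37 C and 5% CO2. Inhibition is inferred from decreased luminescence after adding detection reagent.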
Marburg entry inh – inhibitors of Marburg virus binding or cell entry; Potency, µM (highest dose often 37.8 µM), usual class: inhibitors; Marburg virus pseudotyped entry inhibition, cell reporter; AID 540276; actives 1.8% (n = 300,000); calls by dose curve; tested in HEK293 cells
Shiga inhibitor – Shiga toxin inhibition; Vero cells, Shiga toxin protein synthesis inhibition reporter; inhibition, % at 38.7 µM; actives 9.2% (n = 290,000); in the data active = inhibition mostly above about 28%, no sharp cut-off; inactive = mostly below about 43%
Pf growth 96h – inhibits malaria parasite growth, 96 h. P. falciparum luciferase reporter growth, 96 h. Potency, µM (highest dose often 28.7 µM), most hits filed as inhibitors. actives 6.9% (n = 320,000)
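96 h incubation, 37 C, 5% CO2, of luciferase-reporter P. falciparum-infected RBCs (2% hematocrit, 0.05% parasitemia final) with test compounds; endpoint luminescence.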
CHX counter – counter-screen for Shiga toxin inhibitors: cycloheximide protein synthesis inhibition. cell reporter, cycloheximide protein synthesis inhibition counterscreen. max response, %. actives 12% (n = 300,000); in the data active = max response mostly above about 13%, no sharp cut-off; inactive = mostly below about 14%; note: read at 38.3 µM for the half of the compounds with a filed dose
A number is an active result; - = inactive; ? = inconclusive; . = not tested or not shown; + = active, no number; [ ] = dose if it differs, or a comment. Shown are actives, neighbours in structure and some others; about 19% of the full set was active somewhere. Unless noted, calls come from the whole dose curve; as a rule, active = well fitted inhibition curve with a large enough effect; inconclusive = small, poorly fitted or top-dose-only effect, or another doubt; inactive = no such curve, though single readings can be large or run the other way.

SMILES	LASV entry inh	Pf growth 48h	Marburg entry inh	Shiga inhibitor	Pf growth 96h	CHX counter
Cc1ccc(-n2ncc3c(N4CCC(Cc5ccccc5)CC4)ncnc32)cc1C	-	.	.	.	.	.
Cc1ccc2c(c1)/C(=C/c1ccccc1)C(=O)N2	10µM	?	?	-	-	-
N#Cc1cnc(Nc2ccc(F)cc2)nc1N	-	-	-	-	-	24
Cc1cnc(C(=O)Nc2nc(-c3ccccc3)cs2)cn1	-	-	-	-	?	-
Cc1ccc(S(=O)(=O)CC(C)(O)C(=O)Nc2cccc(C(F)(F)F)c2)cc1 (stereo not drawn)	-	-	-	-	-	-
O=C1CCCc2c1cc(-c1ccccc1)n2-c1ccc(O)cc1	?	-	-	-	-	-
CCOC(=O)Nc1ccc2c(c1)ncn2C1CCCCC1	-	-	-	82	-	27
O=C(O/N=C(\c1ccccc1)c1ccncc1)c1ccccc1Cl	.	-	.	-	-	-
COc1ccccc1C(=O)Nc1c2c(nn1-c1ccc([N+](=O)[O-])cc1)CS(=O)(=O)C2	-	-	-	-	-	-
C=CCc1c(C)nc(-c2ccccc2)nc1N/N=C(\C)c1ccc(N)cc1	?	?	-	-	-	-
Cc1ccc(NC(=O)C2CCN(S(=O)(=O)c3c(C)noc3C)CC2)cc1	-	.	-	.	.	.
O=c1oc2ccccc2n1CCCCCn1c(=O)oc2ccccc21	-	?	?	-	?	-
COc1cc(/C=N\NC(=O)c2cccnc2)ccc1OC(=O)c1ccccc1Cl	-	?	-	-	-	-
COc1ccc(NS(=O)(=O)c2ccc(Br)cc2)cn1	-	-	-	-	-	-
COc1ccc(CNC(=O)CN(C(=O)c2snc(C(N)=O)c2N)c2ccc(F)cc2)cc1	.	-	-	-	-	-
O=C(OCc1ccccc1Cl)c1ccccc1C(=O)c1ccccc1	-	-	-	65	-	19
Cc1ccc(Cn2c(N/N=C/c3ccncc3)nc3c2c(=O)n(C)c(=O)n3C)cc1	?	10µM	-	-	3.7µM	-
CC1(C)Cc2c(sc3c2C2=NCCN2C=N3)CO1	-	-	-	-	-	-
CCCNC(=O)C(Cc1ccccc1)NC(=O)c1ccc(-c2ccccc2)cc1 (stereo not drawn)	.	-	.	.	1.47µM	.
CC1CN(C(=O)c2ccc(COc3ccc4ccccc4c3)o2)CC(C)O1 (stereo not drawn)	.	-	.	57.2	-	27.3
O=C(Cc1ccc(-c2ccccc2)cc1)Nc1ccccc1	-	-	-	-	-	22
O=C(CN1CCOCCOCCN(CC(=O)Nc2ccccc2)CCOCC1)Nc1ccccc1	-	-	-	-	.	-
COc1ccc(NC(=O)Cn2c(=O)c3cccn3c3ccccc32)cc1	-	.	.	.	.	.
C(=N\Nc1nc2ccccc2s1)/c1ccccn1	0.89µM	-	?	-	-	-
Cc1ccccc1CC(=O)N1CCCC(CNC(=O)c2ccc(F)cc2)C1 (stereo not drawn)	.	-	.	-	?	-
SMILES	LASV entry inh	Pf growth 48h	Marburg entry inh	Shiga inhibitor	Pf growth 96h	CHX counter
Clc1ccc(CNc2ccc(CNc3ncn[nH]3)cc2)cc1	?	-	-	-	-	-
CCOc1cc(/C=C2\C(=O)N(Cc3ccc(C)cc3)C(C)=C2C(=O)OC)ccc1O	?	?	-	-	-	-
OCCN1CCN(CC/C=C2/c3ccccc3Sc3ccc(Cl)cc32)CC1	.	10µM	.	.	9.3µM	.
CC1CCN(CCOCCOc2ccccc2Br)CC1	-	-	-	-	-	-
O=C(CN1CCOCC1)NNC(=S)Nc1ccccc1	.	-	.	-	13.1µM	-
CN1CCN(c2ccccc2NC(=O)COc2ccccc2)CC1	-	-	-	-	.	-
O=C(NCc1ccccc1)c1ccc2nc(-c3ccco3)c(-c3ccco3)nc2c1	-	.	-	-	11.7µM	-
c1ccc(Nc2nc(-c3cccnc3)cs2)nc1	?	-	?	104	-	57
O=C(COc1ccccc1)NNC(=O)c1cc2ccccc2o1	-	-	?	-	?	-
CCC(C)n1c(O)c(C=Nc2cccc(C(F)(F)F)c2)c(=O)[nH]c1=S (stereo not drawn)	-	-	-	-	-	-
O=C(OCCN1CCCCC1)c1ccc(Cl)cc1	-	.	-	-	-	-
O=C(COc1ccc([N+](=O)[O-])cc1Cl)NCC1CCCO1 (stereo not drawn)	.	-	.	46.5	-	15.9
COc1ccc(CCN(C)C(=O)CNC(=O)c2ccccc2F)cc1OC	-	-	-	-	-	-
O=C1c2ccccc2C(=O)N1CCn1c(=O)oc2ccccc21	-	-	-	40.7	-	31.5
COc1cc(NC(=S)NNC(=O)C(C)(C)O)cc(OC)c1	.	-	.	-	-	-
Cc1ccc(NC(=O)CN2CCOCC2)cc1	-	.	-	-	-	-
CN(CC(=O)NCCCc1ccccc1)S(=O)(=O)c1ccc(Br)cc1	-	-	-	-	?	-
CCC(=O)Nc1nnc(SCc2ccccc2F)s1	-	-	-	79	-	-
COc1cc(/C=N/NC(=O)c2nc(C)cc(C)n2)ccc1O	?	-	-	-	.	17
O=C(NC1CCCCC1)c1ccc(N2CCOCC2)c([N+](=O)[O-])c1	.	-	.	.	?	-
Fc1ccc(-c2csc(Nc3ccccn3)n2)cc1	.	-	.	92	-	48
N#CCSc1nnc(COc2ccc3ccccc3c2)o1	-	-	?	93	.	67
CSc1cc(-c2ccccc2)n(Cc2ccccc2Cl)c(=O)c1C#N	?	.	?	-	-	-
CCOP(=O)(OCC)c1nc(-c2ccc(Br)cc2)oc1N1CCCCC1	.	10µM	.	-	-	-
O=c1nc2cccc3c2=c(/c1=C(\O)c1ccccc1)c1ccccc1c3=O	.	-	.	-	-	-
SMILES	LASV entry inh	Pf growth 48h	Marburg entry inh	Shiga inhibitor	Pf growth 96h	CHX counter
CC(C)C[C@H]1CN=C(Nc2ccccc2)N1CCC1CCCCC1	.	-	.	-	9.3µM	-
CN1C(=O)c2ccccc2Sc2ccc(NC(=O)N3CCN(c4ccccc4)CC3)cc21	-	.	?	.	.	.
CC(C)(C)c1ccc(NC(=O)c2c(F)cccc2Cl)cc1	.	?	.	55.2	9.28µM	31.2
O=C(NC(=S)NC1C2CC3CC(C2)CC1C3)c1ccccc1 (stereo not drawn)	?	-	-	49	10µM	18
O=c1oc(-c2cccs2)nc2sc3c(c12)CCCCC3	?	-	?	58.7	-	26.4
O=C(Nc1ccc2nc(-c3ccco3)c(-c3ccco3)nc2c1)N1CCN(c2ccccn2)CC1	-	?	?	-	-	-
O=C(c1ccc(NC(=O)C2(c3ccccc3)CCOCC2)cc1)N1CCOCC1	-	-	-	-	.	-
COc1ccc(-c2ccc(=O)n(Cc3cccc(Cl)c3)n2)cc1	.	-	.	-	?	-
COc1ccccc1OCCCn1c(=O)sc2ccccc21	-	-	-	-	-	28.3
COc1cc(/C=N/Nc2ccc(Cl)c(C(=O)O)c2)ccc1OC(=O)c1ccco1	?	-	?	68	-[5.75 µM]	37
